Drawing on PubChem BioAssay (NCATS), this text covers activation, Potency and activity change, negative = inhibition for 18 compounds.

Assay [1] addresses Cellular tumor antigen p53 (Homo sapiens) (UniProt P04637). Nature of the assay: Primary qHTS for small molecule compounds that upregulate eGFP-tagged delta133p53alpha (in N-terminal) cells. (AID 2060322).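 For activation: cells pre-induced with doxycycline then dosed without doxycycline; series mostly up to about 56 µM; 0% = DMSO vehicle and 100% = reference activator.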 Note: nearly all actives have a fitted effect of over 75% in size. Note: potency is the fitted concentration of half-maximal effect. As to conditions: NCI-H358 eGFP-delta133p53alpha fluorescence, 24 h; activation: active compounds read high. The gist of the method: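 NCI-H358 cells pre-induced 24 h with 10 ng/ml doxycycline for eGFP-delta133p53alpha, plated dox-free and exposed 24 h at 37C to titrated compounds. Fixed, Hoechst-stained; gated GFP peak intensity by laser scanning cytometry, normalized to DMSO (0%) and 57.5 uM 5-azacytidine (100%).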
Background: qHTS replaces the single test concentration by a dilution series.

Assay [2] deals with Aldehyde dehydrogenase, mitochondrial (Homo sapiens) (UniProt P05091). Nature of the assay: qHTS for Inhibitors of the Aldehyde Dehydrogenase Family (ALDH2) Primary screen (AID 2061308).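 Note: plate controls were vehicle for no effect and reference inhibitor for full effect; nearly all actives have a fitted effect of over 55% in size.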
Assay [3] addresses Retinaldehyde dehydrogenase 3 (Homo sapiens) (UniProt P47895). Nature of the assay: qHTS for Inhibitors of the Aldehyde Dehydrogenase Family (ALDH1A3) Primary screen (AID 2061315).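 Note: plate controls were DMSO vehicle for no effect and reference inhibitor for full effect.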

Molecules are shown by their SMILES. Inconclusive results are not listed. Unmarked numbers belong to inactive results. Calls of active or inactive are those of the source. Calls come from the whole dose curve; as a rule, active = well fitted curve in the direction sought with a large enough effect; inconclusive = small, poorly fitted or top-dose-only effect, or another doubt; inactive = no such curve, though single readings can be large; an effect the other way counts as inactive or inconclusive.

Chain of Cellular tumor antigen p53 (Homo sapiens) (P04637 whole entry, looked up): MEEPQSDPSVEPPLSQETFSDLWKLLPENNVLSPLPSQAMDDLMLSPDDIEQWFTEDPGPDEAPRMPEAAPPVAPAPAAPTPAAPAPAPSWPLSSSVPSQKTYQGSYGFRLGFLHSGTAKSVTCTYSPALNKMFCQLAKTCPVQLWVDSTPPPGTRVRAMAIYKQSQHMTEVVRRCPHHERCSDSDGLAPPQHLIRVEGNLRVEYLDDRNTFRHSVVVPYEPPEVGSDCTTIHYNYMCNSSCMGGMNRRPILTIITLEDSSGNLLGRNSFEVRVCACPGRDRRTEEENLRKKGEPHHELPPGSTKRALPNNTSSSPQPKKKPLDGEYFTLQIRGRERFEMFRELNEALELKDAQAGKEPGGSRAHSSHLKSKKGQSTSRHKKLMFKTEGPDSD

Turning to `CC12CC(O)C(O)C=C1c1cc(O)cc(O)c1C(=O)O2` (centres undefined), the activation in assay [1] was -7.63%. The Potency result in assay [2] and in assay [3] was “inactive” throughout.
On to `C=CC(C)(CC/C=C(\C)C(=O)OC[C@H]1O[C@@H](OC(C)(C=C)CC/C=C(\C)C(=O)O[C@H]2[C@H](O)[C@@H](O)[C@H](OC(C)(C=C)CC/C=C(\C)C(=O)O)O[C@@H]2CO)[C@H](O)[C@@H](O)[C@@H]1O)O[C@@H]1O[C@H](CO)[C@@H](O)[C@H](O)[C@H]1O` (some centres undefined), for which, in assay [1], the activation was -9.16%. Moreover, the Potency result in assay [2] and in assay [3] was “inactive” each time.
In the case of `CCCNc1ccc2ncc(-c3ccc4[nH]ncc4c3)n2n1`, in assay [1], the Potency was 2.39 µM (active). Further, the Potency result in assay [2] and in assay [3] was “inactive” in each case.
With `COc1cc2c(cc1OC)N1C(=O)C[C@]34C=CCN5CC[C@@H]2[C@@H](CC3)[C@]514`, the activation in assay [1] is 3.05%. The Potency result in assay [2] and in assay [3] was “inactive” in each case.
As to `CC(=O)OCC1=CCC2C(C)(C)CCCC2(C)C12CCC(C)(CC(=O)O)O2` (centres undefined), the activation in assay [1] is 25.9%. Besides, the Potency result in assay [2] and in assay [3] was “inactive” throughout.
For the compound `COC(=O)[C@@]1(C)CC[C@]2(C(=O)O[C@@H]3O[C@H](CO)[C@@H](O)[C@H](O)[C@H]3O)CC[C@]3(C)C(=CCC4[C@@]5(C)CC[C@H](O[C@@H]6O[C@H](C(=O)O)[C@@H](O)[C@H](O)[C@H]6O)C(C)(C)C5CC[C@]43C)[C@@H]2C1` (some centres undefined), the activation in assay [1] is -16.8%. For the same compound, the Potency result in assay [2] and in assay [3] was “inactive” throughout.
On to `CC(C)CC(=O)OC1OC=C(CO[C@@H]2O[C@H](CO)[C@@H](O)[C@H](O)[C@H]2O)C2CC(O)C(O)(CO)C12` (some centres undefined), for which the activation in assay [1] was 15.2%. Moreover, the Potency result in assay [2] and in assay [3] was “inactive” in each case.
For the compound `NC(=O)[C@H](Cc1ccccc1)NC(=O)[C@H](CCCN=C(N)N)NC(=O)C12CC3CC(CC(C3)C1)C2`, the activation in assay [1] was -9%. Also, the figures for the activity change, negative = inhibition in assay [2] and in assay [3] were 0.973% [at 11.2 µM] and -5.76% [at 11.2 µM], respectively.
For `CC1CCCC[C@H]2C(=O)C=C[C@H](O)[C@@H]2CC(=O)O1` (some centres undefined), in assay [1], the Potency is 23.9 µM (active). In addition, the Potency result in assay [2] and in assay [3] was “inactive” each time.
As to `OC[C@@]1(O)CO[C@H](OC[C@H]2O[C@@H](OC(CCCCc3ccc(O)cc3)CCc3ccc(O)cc3)[C@H](O)[C@@H](O)[C@@H]2O)[C@@H]1O` (some centres undefined), the activation in assay [1] is -1.53%. The Potency entry in assay [2] and in assay [3] was “inactive” each time.
In the case of `Cc1ccc(S(=O)(=O)NCc2ccc(C(=O)NCCN(Cc3ccccc3)C(C)C)cc2)cc1`, the activation in assay [1] was 3.67%. The Potency result in assay [2] and in assay [3] was “inactive” throughout.
As for `CC(C)=CCC/C(C)=C/COCC1OC(n2ccc(=O)[nH]c2=O)C(O)C1O` (centres undefined), in assay [1], the activation is 17%. Besides, the Potency entry in assay [2] and in assay [3] was “inactive” throughout.
Consider `Cc1nc(N2CCN(C(=O)c3ccco3)CC2)c2c3c(sc2n1)CCCC3`, for which, in assay [1], the activation is -12.9%. In addition, the Potency entry in assay [2] and in assay [3] was “inactive” throughout.
As to `C=C1C(OC2OC(CO)C(O)C(O)C2O)CC2C(C)(C)C(O)CCC2(C)C1CC/C(C)=C\COC(=O)CC(=O)O` (centres undefined), the activation in assay [1] is 0.763%. Besides, the Potency entry in assay [2] and in assay [3] was “inactive” each time.
With `CCC[C@@H](NC(=O)N1C(=O)C(CC)(CC)[C@@H]1Oc1ccc(C(=O)N2CCN(C)CC2)cc1)c1ccc2c(c1)OCO2`, in assay [1], the activation is -10.5%. Further, the Potency entry in assay [2] and in assay [3] was “inactive” throughout.
With `C=C1C2=CC(O)C(C)C1(C)CC/C(C)=C/CCC1(C)OC1C2=O` (centres undefined), the activation in assay [1] was 0.763%. Further, the Potency result in assay [2] and in assay [3] was “inactive” each time.
As for `CCC[C@@H]1C[C@@H](C(=O)N[C@@H]([C@H]2O[C@H](SC)[C@H](OP(=O)(O)O)[C@@H](O)[C@H]2O)[C@H](C)Cl)N(C)C1`, in assay [1], the activation was 13.4%. For the same compound, the Potency entry in assay [2] and in assay [3] was “inactive” each time.
As for `CCn1cc(C2=NOC(C(=O)Nc3c(C)n(C)n(-c4ccccc4)c3=O)C2)c(C)n1` (centres undefined), the activation in assay [1] was 9%. The Potency result in assay [2] and in assay [3] was “inactive” in each case.
